The structures appear in SMILES notation. Active and inactive are the calls of the source. The calls were made as follows: active = hit-call score of the fitted dose curve at least 0.9, where 1 is the maximum; inactive = score below 0.9.

This test can be described thus: ATG_AP_2_CIS: Attagene CIS-FACTORIAL HepG2 Assay for human Activator Protein 2 (AP-2) (AID 2282932). The settings on record: HepG2 AP-2 cis-reporter, Attagene transcription factor profiling; actives raise or lower the signal. The protocol:
ATG_CIS is a cell-based, multiplexed-readout assay that uses HepG2, a human liver cell line, with measurements taken at 24 hours after chemical dosing in a 24-well plate.ATG_AP_2_CIS is one of 52 assay component(s) measured or calculated from the ATG_CIS assay. It is designed to make measurements of mRNA induction, a form of inducible reporter, as detected with fluorescence intensity signals by Reverse transcription polymerase chain reaction (RT-PCR) and Capillary electrophoresis technology.Data from the assay component ATG_AP_2_CIS was analyzed into 1 assay endpoint. This assay endpoint, ATG_AP_2_CIS, was analyzed with bidirectional fitting relative to DMSO as the negative control and baseline of activity. Using a type of inducible reporter, measures of mRNA for gain or loss-of-signal activity can be used to understand the reporter gene at the transcription factor-level as they relate to the gene TFAP2A and TFAP2B and TFAP2D. Furthermore, this assay endpoint can be referred to as a primary readout, because this assay has produced multiple assay endpoints where this one serves a reporter gene function. To generalize the intended target to other relatable targets, this assay endpoint is annotated to the dna binding intended target family, where the subfamily is basic helix-turn-helix leucine zipper.
Human liver HepG2 cells are transiently transfected with multiple reporter transcription units (MRTUs) in 6-well plates using FuGene 6 reagent (Roche; 3 ml FuGene/1 mg DNA). The MRTU constructs are regulated by a cis-regulating element (promoter). […] A major difference between the CIS and TRANS system is that in CIS activities of endogenous TFs are measured, whereas the TRANS assay evaluates changes in activities of exogenous, chimeric NR-Gal4 proteins. […] At the end of 24 hour incubation, total RNA was isolated using TriZol reagent (Invitrogen). The isolated RNA is then reverse-transcribed using oligo(dT) primer and Mo-MLV reverse transcriptase (Invitrogen) with DNAse I (Ambion) treatment for 30 min. The one-tenth of the produced cDNA was amplified by PCR using Taq DNA polymerase (Invitrogen) and two reporter sequence-specific primers. The PCR products were fluorescently labeled by primer extension with 6-arboxyfluorescein (6-FAM) 5'-labeled reporter sequence-specific primer (2 min at 95 C, 20 s at 68 C and 10 min at 72 C) and these products were digested with 5U of HpaI (New England Biolabs) for 2h at 37 C. The fragments were purified using Qiaquick PCR columns (Qiagen), analyzed on an ABI 3130xL genetic analyzer (Applied Biosystems) with peak positions identified by using a set of X-rhodamine (ROX)-labeled MapMarker1000 molecular weight standards (BioVentures). The raw capillary electrophoresis data was processed using Attagraph software (Attagene).
On to `COC(=O)c1ccc(OC)cc1`, for which the compound was classed as inactive.
For `COCCOCCOCCO`, the compound was called inactive.
Consider `CCCCCCCCCCCCCCCC(=O)OC/C=C(C)/C=C/C=C(C)/C=C/C1=C(C)CCCC1(C)C`, for which the call was inactive.
Same read-out and setting: the value for `CC(Oc1cc(Cl)ccc1Cl)C(=O)O` (stereo not given) was “inactive”; that for `CSc1c(Cl)c(Cl)c(Cl)c(Cl)c1Cl` was “inactive”; that for `CCOC(=O)CCc1ccccc1` was “inactive”.
As to `CCCC(C)C(O)CC` (stereo not given), the compound was called inactive.
On the same count and under the same terms, the value for `N#Cc1cscn1` was “inactive”.
Same read-out and setting: under `CCCC(C)=O` stands “inactive”; under `CCOC(=O)[C@@H](C)Oc1ccc(Oc2nc3ccc(Cl)cc3o2)cc1`, “inactive”.
The same measure, in the same setting: the value for `Cc1ccc(OC(=O)c2ccccc2O)cc1` was “inactive”; that for `Nc1ccc2c(O)cc(S(=O)(=O)O)cc2c1` was “inactive”; that for `N#Cc1ccc(CC(=O)c2cccc(C(F)(F)F)c2)cc1` was “inactive”.
Turning to `COc1ccc(CCO)cc1`, the result was inactive.
With `CCCCCCC(C)(C)S`, the call was inactive.
Same read-out and setting: under `CCCCCCCCCC(C)C=O` (stereo not given) stands “inactive”; under `COc1ccc(CCN2CCC(Nc3nc4ccccc4n3Cc3ccc(F)cc3)CC2)cc1`, “inactive”.
The same measure, in the same setting: under `O=CN1CCOCC1` stands “inactive”.
Still for that read-out and setting: under `Cc1cccc(Nc2ccccc2)c1` stands “inactive”; under `BrCc1cccc(Oc2ccccc2)c1`, “inactive”; under `C=C(C)[C@@H]1CC=C(C)C(=O)C1`, “inactive”.
As for `COc1cc(CCC(C)=O)ccc1O`, the result was inactive.
Regarding `CCCOC(=O)c1c(Cl)c(Cl)c(Cl)c(Cl)c1C(=O)OCCC`, the compound was classed as inactive.
As for `CC(C)(CO)[C@@H](O)C(=O)NCCC(=O)O`, the call was inactive.
Still for that read-out and setting: under `C[N+](C)(C)CCCCCC[N+](C)(C)C` stands “inactive”; under `CN(C)c1cccc(O)c1`, “inactive”.
Same read-out and setting: under `OC[C@H]1O[C@@H](Oc2ccc(O)cc2)[C@H](O)[C@@H](O)[C@@H]1O` stands “inactive”.
Take `O=[N+]([O-])c1ccc(O)cc1C(F)(F)F`: the half-maximal activity concentration (AC50) – broadly, the concentration at which the activity in the assay is half-maximal – was 26.4 µM (active).
For `CC1CC(O)CC(C)(C)C1` (stereo not given), the compound was called inactive.
Regarding `CC(C)CCCCCCCCCCCCCCC(=O)O`, the call was inactive.
In the case of `CC(=O)C1(C)CC2=C(CCCC2(C)C)CC1C` (stereo not given), the AC50 was 76.1 µM (active).
In the case of `Cc1occc(=O)c1OC(=O)C(C)C`, the compound was classed as inactive.
The same measure, in the same setting: the value for `C=COCCOCCOC=C` was “inactive”; that for `Cc1cc(CCC(=O)OCCOCCOCCOC(=O)CCc2cc(C)c(O)c(C(C)(C)C)c2)cc(C(C)(C)C)c1O` was “inactive”.
On the same count and under the same terms, under `CCCCC(CC)C(=O)OC(C)C` (stereo not given) stands “inactive”; under `Cc1ncc([N+](=O)[O-])n1CCO`, “inactive”.
`CCCCCCC(=O)c1ccccc1`: the compound was classed as inactive.
On to `COC(=O)C=C(C)CCC=C(C)C`, for which the outcome was inactive.
In the case of `O=C(O)CNc1ccccc1`, the outcome was inactive.
Same read-out and setting: the value for `C=C(CC(=O)O)C(=O)O` was “inactive”.

For the origin of these results see PubChem BioAssay (EPA / NIEHS).
